The list shows a part of the results. The source made the active and inactive calls. No rule for the calls is given here.

For orientation: IC50 means the concentration that inhibits the measured activity by half.

This experiment can be described thus: signal-interfering artefacts in bead proximity readout – biochemical, AlphaScreen, HTS, counter-screen, dose response (AID 1259373). The note with it: AlphaScreen optical interference counterscreen, cell-free. In general terms: Bead proximity is the source of the signal in Alpha formats.
As for `CCOc1ccccc1N1CCN(Cc2cc(OC)c(O)c([N+](=O)[O-])c2)CC1`, the IC50 is > 6.48 µM (inactive).
Consider `CCc1ccc(NC(=O)CS(=O)CC(=O)NCCCc2ccccc2)cc1` (centres undefined), for which the IC50 was > 6.48 µM (inactive).
Turning to `Cc1ccc(NC(=O)COC(=O)CCC(=O)Nc2sc3c(c2C(N)=O)CCC3)cc1F`, the IC50 was > 6.95 µM (inactive).
In the case of `CC[C@@H]1NC(=O)[C@H]2CN(C(=O)NCc3ccccc3)CCN2C1=O` it was > 6.48 µM (inactive); in that of `COc1ccc2c(c1)CC(c1nc(Nc3ccc4cnccc4c3)c3ccccc3n1)CO2` (centres undefined), > 6.48 µM (inactive); in that of `O=C(Nc1ccc(-c2ccncc2)c(C(F)(F)F)c1)C1COc2ccccc2O1` (centres undefined), > 6.48 µM (inactive).
Consider `C/C(N)=C(/C#N)C(=O)COC(=O)c1c2c(nc3ccccc13)/C(=C/c1ccco1)CC2`, for which the IC50 is > 6.27 µM (inactive).
As for `COc1ccc2c(c1)CC(C(=O)Nc1ccc(-c3cn[nH]c3)cc1OCC(N)=O)CO2` (centres undefined), the figure is > 6.48 µM (inactive).
On to `c1cc2c(cc1CNc1nc(Nc3ccc(N4CCOCC4)cc3)c3ncn(C4CCCCC4)c3n1)OCO2`, for which the IC50 is > 6.62 µM (inactive).
In the case of `NC(=O)COC(=O)/C=C/c1ccc(I)o1` it was > 7.27 µM (inactive); in that of `COc1ccc2c(c1)CC(C(=O)Nc1ccc(-c3cn[nH]c3)cc1OCc1ccccc1)CO2` (centres undefined), > 6.48 µM (inactive); in that of `O=C(Cc1cccs1)N/N=C\C=C\c1ccco1`, > 6.48 µM (inactive).
In the case of `COc1cc(N2CCOCC2)ccc1Nc1cc(Nc2ccccc2-n2cccn2)c(C(F)(F)F)cn1` it was > 6.48 µM (inactive); in that of `C[C@@H](OCc1ccccc1)[C@@H]1NC(=O)[C@H]2CN(C(=O)Nc3cccc(F)c3)CCN2C1=O`, > 6.48 µM (inactive).
